Whole data set: some 33,000 sequences, median “E-score (-0.5 to 0.5)” near -0.043, cut for the highest 2% near 0.37. The full list was thinned out, with the highest values kept by preference.
Biological target: T1, Upc2 (UniProt Q12151)
T1 sequence: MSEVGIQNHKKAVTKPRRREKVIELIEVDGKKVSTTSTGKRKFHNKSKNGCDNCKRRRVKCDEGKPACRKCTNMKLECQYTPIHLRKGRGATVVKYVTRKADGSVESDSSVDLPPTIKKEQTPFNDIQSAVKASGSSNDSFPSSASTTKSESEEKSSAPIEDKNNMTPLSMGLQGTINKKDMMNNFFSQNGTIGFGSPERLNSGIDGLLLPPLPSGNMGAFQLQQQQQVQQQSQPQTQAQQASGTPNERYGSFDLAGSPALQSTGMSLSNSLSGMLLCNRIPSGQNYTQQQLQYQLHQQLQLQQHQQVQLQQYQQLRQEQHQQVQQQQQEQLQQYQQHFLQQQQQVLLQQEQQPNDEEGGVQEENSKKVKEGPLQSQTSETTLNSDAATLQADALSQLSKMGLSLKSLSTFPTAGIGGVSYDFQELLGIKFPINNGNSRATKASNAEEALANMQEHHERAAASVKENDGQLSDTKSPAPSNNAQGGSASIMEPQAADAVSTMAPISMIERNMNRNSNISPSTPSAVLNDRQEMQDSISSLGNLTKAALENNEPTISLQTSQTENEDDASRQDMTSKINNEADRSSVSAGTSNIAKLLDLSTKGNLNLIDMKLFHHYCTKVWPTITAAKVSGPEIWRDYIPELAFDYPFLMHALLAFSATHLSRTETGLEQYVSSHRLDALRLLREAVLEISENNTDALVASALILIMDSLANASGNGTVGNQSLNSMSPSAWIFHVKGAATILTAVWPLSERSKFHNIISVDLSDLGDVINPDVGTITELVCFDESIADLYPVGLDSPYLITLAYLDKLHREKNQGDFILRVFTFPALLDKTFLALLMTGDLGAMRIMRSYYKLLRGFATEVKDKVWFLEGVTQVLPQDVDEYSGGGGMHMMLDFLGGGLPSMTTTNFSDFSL
Experiment: PBM E-score (8-mer binding enrichment) (E-score (-0.5 to 0.5)); higher = stronger / more preferred TF binding
Conditions: protein concentration: 200 nM; construct: GST-full length
Description: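 Universal 'all 10-mer' protein binding microarrays (Agilent AMADID 015681) probed with GST-tagged S. cerevisiae TFs (full-length or DBD) made by in vitro transcription/translation (PURExpress), about 100-200 nM. Bound TF was detected with fluorescent anti-GST. Each ungapped 8-mer (which stands for itself and its reverse complement) is scored by the PBM enrichment score (E-score), a modified Wilcoxon-Mann-Whitney statistic from -0.5 to +0.5, computed with the Universal PBM Analysis Suite. Scale: above 0.35 generally sequence-specific binding.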

Row | Sequence | PBM E-score
1 | GATCGTGC | 0.0519
2 | GTGAATAA | -0.0516
3 | AACGACGA | 0.454
4 | CACTCGTC | 0.0141
5 | GCAACGAA | 0.314
6 | ACTCGGTC | 0.0379
7 | ATCAGACG | 0.0965
8 | CCATACGG | 0.396
9 | AAACGATG | 0.458
10 | CGCTCAGA | 0.121
11 | AGGAACCC | 0.0161
12 | AGCGGGTC | -0.0751
13 | ACCTCAGT | -0.0386
14 | CACAGGGA | -0.233
15 | AAATCTCC | -0.271
16 | CTGTCGTA | 0.447
17 | ATCGTAGG | 0.165
18 | TCGTAGCA | 0.39
19 | ACCAGAAT | -0.00733
20 | GCGGTATA | 0.151
21 | ATCGATGA | -0.0519
22 | CGTACGAC | 0.449

Row | Sequence | PBM E-score
23 | GTTACGAA | 0.409
24 | GCAGTAGC | -0.174
25 | CGCTTACA | 0.178
26 | ACCGATCT | -0.0555
27 | AAACGACC | 0.458
28 | AAACGGTG | 0.386
29 | CCGAGCTC | 0.197
30 | CATGGACA | -0.178
31 | GTTCGTCA | -0.0278
32 | CAGCACGG | -0.256
33 | CTAGCCCA | -0.335
34 | CCTCGGAC | 0.199
35 | GTGGACAC | -0.158
36 | CGCCTGTA | -0.0476
37 | CTCATACC | 0.051
38 | ATAATTGC | -0.037
39 | AACCTGTA | 0.118
40 | CGTTCAAA | 0.369
41 | GGATGGTA | 0.0248
42 | CCAAACGG | 0.365
43 | CCACGATC | 0.125
44 | CCTAAAGC | -0.082

Row | Sequence | PBM E-score
45 | CCGTTCAC | 0.291
46 | GAACATCA | -0.0243
47 | GACGAGCA | 0.00509
48 | CATACGTA | 0.315
49 | CCTTTACA | -0.0853
50 | TGTGCGAA | 0.0333
51 | ATCGAGGA | 0.0976
52 | AACGATGC | 0.352
53 | AGTCGTAC | 0.452
54 | AACGATTG | 0.391
55 | TTGCCCAA | -0.0249
56 | GAACCACA | -0.0218
57 | CATCAGCC | -0.104
58 | AATCGTAC | 0.43
59 | GAAAACGA | 0.263
60 | ACTCGTTG | 0.198
61 | CAGATCAC | -0.266
62 | AACCATAA | -0.0292
63 | ATTCTGTA | 0.0418
64 | AGATACGC | 0.201
65 | GCTCTTAA | 0.108
66 | CGGGTACA | 0.114

Row | Sequence | PBM E-score
67 | CCGGAGAC | -0.0181
68 | AACGATGA | 0.387
69 | GGTGTCAA | -0.169
70 | GCACCGAA | 0.0996
71 | AACGACGT | 0.408
72 | AAGGTGGA | -0.0852
73 | CCGTACCC | 0.379
74 | ACGTATAA | 0.437
75 | GGTTTATA | 0.144
76 | ATTCACGA | 0.0672
77 | GAATCTAA | 0.111
78 | CGTATCAC | 0.364
79 | CAACGAAC | 0.257
80 | GCTCGTAA | 0.456
81 | CACCGTAG | 0.0923
82 | CGAACGCG | 0.185
83 | CTCTCCAA | -0.0403
84 | GGGAACAA | 0.0652
85 | CACGTAGC | -0.0699
86 | CAACGGCA | -0.0468
87 | CTTACGAC | 0.406
